The record followed here is PubChem BioAssay (NCI).

Each structure is given as a SMILES string. The panel holds about 79,000 compounds, 15% with a hit somewhere; the sample as a whole holds those more often. Unmarked numbers belong to inactive results. Activity calls are given as the source filed them. Cut-off read from the data, not from the text of the source: active = growth inhibition above about 70%; inactive = the rest.

The nature of experiment [1]: NCI Yeast Anticancer Drug Screen. Data for the rad50 strain (AID 155).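 Note: 0% = growth of vehicle-only cultures of the same strain.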 The following applies: S. cerevisiae rad50 strain growth inhibition; at 50.0 µM; hits give high values. The gist of the method: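 Genetically altered yeast (DNA repair pathway); compound treatment; growth inhibition vs vehicle ctrl.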
Experiment [2] can be described thus: NCI Yeast Anticancer Drug Screen. Data for the mec2-1 strain (AID 157). The following applies: S. cerevisiae mec2-1 strain, at 50.0 µM, hits give high values. The gist of the method:
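Growth inhibition is read against vehicle-treated controls after compound exposure of the mec2-1 yeast strain, which is defective in DNA damage repair or cell cycle control.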

Experiment [3] is described as follows: NCI Yeast Anticancer Drug Screen. Data for the sgs1 mgt1 strain (AID 161).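 Note: 0% = growth of cultures given vehicle only.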 The following applies: S. cerevisiae sgs1 mgt1 strain, at 50.0 µM, hits give high values. The gist of the method:
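Compounds are added to genetically altered yeast, and growth is compared with cultures given vehicle alone to give percent inhibition.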

Experiment [4] in a line: NCI Yeast Anticancer Drug Screen. Data for the cln2 rad14 strain (AID 165).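 Note: 0% = growth equal to vehicle treated cultures.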 Particulars: S. cerevisiae cln2 rad14 strain, at 50.0 µM, hits give high values. The gist of the method:
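Growth inhibition, relative to vehicle-treated controls, is the read-out. The test organism is a yeast strain with defined genetic alterations, cln2 rad14.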

The nature of experiment [5]: NCI Yeast Anticancer Drug Screen. Data for the bub3 strain (AID 167). The following applies: S. cerevisiae bub3 mutant strain, at 50.0 µM, hits give high values. The gist of the method: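 Yeast carrying a defined mutation is treated with each compound, and growth is compared with that of vehicle-exposed cells to give inhibition.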
A short description of experiment [6]: NCI Yeast Anticancer Drug Screen. Data for the mlh1 rad18 strain (AID 175). Particulars: S. cerevisiae mlh1 rad18 strain growth inhibition; at 50.0 µM; hits give high values. The gist of the method:
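Cells of a genetically altered yeast strain, deficient in DNA damage repair, were treated with compound. Their growth was then compared with that of vehicle-treated cultures to give inhibition.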

Consider `CCCCOC(=O)c1cc2ccccc2oc1=O`, for which the growth inhibition in experiment [1] was 34.5%; in experiment [2], 9.9%; in experiment [3] it was 25.1%; in experiment [4], 15.7%; in experiment [5], 27.2%; in experiment [6], 34%.
Take `CC(=O)N1CC(=O)N2C(=O)/C(=C/c3ccc(Cl)cc3)N=C12`: the growth inhibition was 2.3% in experiment [1]; 1.35% in experiment [2]; 11.9% in experiment [3]; 3.35% in experiment [4]; 9.45% in experiment [5]; -42.4% in experiment [6].
For `Cc1cc(/C=C\[N+](=O)[O-])c(C)c2c1oc1ccccc12`, the growth inhibition in experiment [1] was -10.8%; in experiment [2] it was -2.55%; in experiment [3], 2.1%; in experiment [4], 4.75%; in experiment [5], 2.4%; in experiment [6] it was -7.05%.
For `Cc1ncc(CO)c(Nc2ccccc2Cl)n1`, the growth inhibition in experiment [1] is 2.5%; in experiment [2], -2.4%; in experiment [3], -6.25%; in experiment [4], -16.4%; in experiment [5], -11.7%; in experiment [6], 14.4%.
With `C=CCOC1OC(CS(=O)(=O)O)C(OC(C)=O)C(OC(C)=O)C1OC(C)=O` (stereo not given), the growth inhibition in experiment [1] was 17.9%; in experiment [2] it was 4.2%; in experiment [3] it was -1.1%; in experiment [4], 21.6%; in experiment [5] it was -2.75%; in experiment [6] it was 15.9%.
Turning to `Cc1ccc(C(=O)O)c(=O)[nH]1`, the growth inhibition in experiment [1] is 3.65%; in experiment [2], -26.1%; in experiment [3] it was 5.3%; in experiment [4], 2.05%; in experiment [5], 7.3%; in experiment [6] it was -2%.
As for `N#CC(CNC1CCCCC1)c1ccccc1` (stereo not given), the growth inhibition in experiment [1] is -9.35%; in experiment [2] it was -4.35%; in experiment [3] it was 4.3%; in experiment [4], -32.7%; in experiment [5], 15.1%; in experiment [6] it was 10.7%.
On to `C[N+](C)(C)CCCCCC[N+](C)(C)C`, for which the growth inhibition in experiment [1] was -31.8%; in experiment [2] it was -15.6%; in experiment [3], -22.9%; in experiment [4] it was -14.2%; in experiment [5], -31.7%; in experiment [6], -30.2%.
On to `COc1ccc2cc(C(C)C(=O)N3C(=O)OCC3(C)C)ccc2c1` (stereo not given), for which the growth inhibition is 19.4% in experiment [1]; -11.3% in experiment [2]; 30.4% in experiment [3]; -13.7% in experiment [4]; -8.75% in experiment [5]; 9.95% in experiment [6].
Take `Cc1cc(N(CCC#N)CCC#N)ccc1/C=C(\NC(=O)/C=C/c1ccccc1)NC(=O)Nc1ccc(Cl)cc1`: the growth inhibition in experiment [1] was 13.5%; in experiment [2], 2.75%; in experiment [3], -17.9%; in experiment [4], 10.8%; in experiment [5] it was 12.5%; in experiment [6], 29.2%.
Regarding `O=C(Nc1ccc(F)c([N+](=O)[O-])c1)Nc1cc(C(F)(F)F)ccc1Cl`, the growth inhibition in experiment [1] is 9.4%; in experiment [2], 1%; in experiment [3] it was 0.55%; in experiment [4], -0.4%; in experiment [5], -4.65%; in experiment [6], 24.2%.
Regarding `C/C(=N\O)c1ccc2[nH]c(C)cc(=O)c2c1`, the growth inhibition in experiment [1] is 2.95%; in experiment [2], 5.7%; in experiment [3] it was -5.45%; in experiment [4] it was -32.9%; in experiment [5] it was -1.15%; in experiment [6], 12.7%.
Take `CC(N)(CCSCP(=O)(O)O)C(=O)O` (stereo not given): the growth inhibition in experiment [1] is -22.1%; in experiment [2] it was -7.4%; in experiment [3] it was -19.5%; in experiment [4], -26.9%; in experiment [5], -7.45%; in experiment [6] it was -27.4%.
With `CN1C(=O)C(=O)N(C)C(=O)C1=O`, the growth inhibition in experiment [1] was 8.75%; in experiment [2] it was 11.2%; in experiment [3], 10.7%; in experiment [4] it was 7.1%; in experiment [5], 12.8%; in experiment [6] it was 9.6%.
For the compound `COc1ccc(/C=C/c2cnc3ccccc3n2)cc1OC`, the growth inhibition in experiment [1] was 28.8%; in experiment [2] it was -4.55%; in experiment [3] it was 58.4%; in experiment [4] it was 25.8%; in experiment [5] it was 45.4%; in experiment [6] it was 81% (active).
For `CCOC(=O)Nc1nn(-c2ccc3ccccc3n2)c(=O)[nH]1`, the growth inhibition in experiment [1] is 15.7%; in experiment [2], 1.65%; in experiment [3], 10.7%; in experiment [4], 11.9%; in experiment [5], 7.75%; in experiment [6] it was 13.7%.
`c1ccc2oc(N3CCN(c4nc5ccccc5o4)CC3)nc2c1`: the growth inhibition in experiment [1] is 4.45%; in experiment [2], -0.2%; in experiment [3] it was -9.1%; in experiment [4], 5.85%; in experiment [5], 12%; in experiment [6], -12.2%.
On to `Cc1cc(=O)n(Cc2ccco2)c(=S)[nH]1`, for which the growth inhibition in experiment [1] was 25.1%; in experiment [2] it was -25.4%; in experiment [3], 14.6%; in experiment [4], 0.75%; in experiment [5], -0.9%; in experiment [6] it was -9%.
Turning to `O=C1NC(CN2CCC(O)CC2)C(=O)NC1CN1CCC(O)CC1` (stereo not given), the growth inhibition in experiment [1] was 0.6%; in experiment [2], 7.7%; in experiment [3], -10.2%; in experiment [4] it was 2.4%; in experiment [5] it was -1.05%; in experiment [6] it was -0.35%.
On to `Cc1c(C)c2cc3c(=O)c(CCl)coc3c(C)c2oc1=O`, for which the growth inhibition is 22.4% in experiment [1]; 1.15% in experiment [2]; 16% in experiment [3]; 15.6% in experiment [4]; -7.15% in experiment [5]; -5.95% in experiment [6].
